Among all 5,500 compounds or so, about 2,000 (36%) were called active. Roughly 18% stayed inconclusive and do not appear here. Cut-off read from the data, not from the text of the source: active = normalized growth mostly below about 0.91 (no sharp cut-off); inconclusive = no clear call, values can overlap the other calls; inactive = mostly above about 0.92. This is one part of the list.
Assay: chemical genetic growth profiling, strain panel (AID 1159580);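 note: tested at 20 µM; growth read once vehicle control cultures reached saturation at 30 °C; 1 = growth at the plate median or of vehicle wells; lower values mean less growth of the strain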
Settings: S. cerevisiae deletion strains, growth OD

Measured: normalized growth

Cc1ccc(S(=O)(=O)NC(=O)Nc2ccc(Sc3ccccc3)nc2Sc2ccccc2)cc1
active: locus YHR030C, strain SLT2, hits give low values 0.745
inactive: locus YAR019C, strain CDC15, hits give low values 0.984 | locus YBL105C, strain PKC1, hits give low values 0.967 | locus YBR135W, strain CKS1, hits give low values 0.968 | locus YBR136W, strain MEC1, hits give low values 0.972 | locus YBR160W, strain CDC28, hits give low values 0.969 | locus YDL017W, strain CDC7, hits give low values 0.974 | locus YDL028C, strain MPS1, hits give low values 0.974 | locus YDL101C, strain DUN1, hits give low values 0.983 | locus YDL108W, strain KIN28, hits give low values 0.966 | locus YDL132W, strain cdc53, hits give low values 0.956 | locus YDL214C, strain PRR2, hits give low values 0.927 | locus YDR052C, strain DBF4, hits give low values 0.978 | locus YDR054C, strain cdc34, hits give low values 0.969 | locus YDR226W, strain ADK1, hits give low values 0.977 | locus YDR477W, strain SNF1, hits give low values 0.936 | locus YER123W, strain YCK3, hits give low values 0.976 | locus YER133W, strain GLC7, hits give low values 0.961 | locus YFL009W, strain cdc4, hits give low values 0.957 | locus YFL029C, strain CAK1, hits give low values 0.979 | locus YFR003C, strain YPI1, hits give low values 0.969 | locus YFR019W, strain FAB1, hits give low values 0.993 | locus YFR028C, strain CDC14, hits give low values 0.974 | locus YGR040W, strain KSS1, hits give low values 0.942 | locus YGR052W, strain FMP48, hits give low values 0.982 | locus YGR092W, strain DBF2, hits give low values 0.913 | locus YHR079C, strain IRE1, hits give low values 0.948 | locus YHR082C, strain KSP1, hits give low values 1.03 | locus YHR205W, strain SCH9, hits give low values 0.946 | locus YIL147C, strain SLN1, hits give low values 0.977 | locus YJL095W, strain BCK1, hits give low values 0.933 | locus YJL128C, strain PBS2, hits give low values 0.967 | locus YJL157C, strain FAR1, hits give low values 0.97 | locus YJR016C, strain ILV3, hits give low values 0.98 | locus YJR066W, strain TOR1 (second series), hits give low values 0.967 | locus YJR066W, strain TOR1, hits give low values 0.95 | locus YKL048C, strain ELM1, hits give low values 0.97 | locus YKL067W, strain YNK1, hits give low values 0.914 | locus YKL101W, strain HSL1, hits give low values 0.957 | locus YKL193C, strain SDS22, hits give low values 0.972 | locus YKL203C, strain TOR2, hits give low values 1.04 | locus YLR113W, strain HOG1, hits give low values 0.885 | locus YLR133W, strain CKI1, hits give low values 0.954 | locus YLR403W, strain SFP1, hits give low values 0.999 | locus YML070W, strain DAK1, hits give low values 0.972 | locus YMR001C, strain CDC5, hits give low values 0.971 | locus YMR205C, strain PFK2 (second series), hits give low values 0.944 | locus YMR277W, strain FCP1, hits give low values 0.965 | locus YNL006W, strain LST8, hits give low values 0.968 | locus YNL020C, strain ARK1, hits give low values 0.949 | locus YNL161W, strain CBK1, hits give low values 0.973 | locus YNL183C, strain NPR1, hits give low values 0.969 | locus YNL207W, strain RIO2, hits give low values 0.966 | locus YNL222W, strain SSU72, hits give low values 0.948 | locus YNL307C, strain MCK1 (second series), hits give low values 0.945 | locus YOL078W, strain AVO1, hits give low values 0.966 | locus YOL136C, strain PFK27, hits give low values 0.972 | locus YOR061W, strain CKA2, hits give low values 0.938 | locus YOR119C, strain RIO1, hits give low values 0.98 | locus YOR231W, strain MKK1, hits give low values 0.976 | locus YOR329C, strain SCD5, hits give low values 0.977 | locus YPL031C, strain PHO85, hits give low values 0.94 | locus YPL153C, strain RAD53, hits give low values 0.946 | locus YPL204W, strain HRR25, hits give low values 0.934 | locus YPL209C, strain IPL1, hits give low values 0.976 | locus YPL256C, strain CLN2, hits give low values 0.955 | locus YPR025C, strain CCL1, hits give low values 0.97 | locus YPR106W, strain ISR1, hits give low values 0.979 | locus YPR111W, strain DBF20, hits give low values 0.954 | strain NNK1, hits give low values 0.974 | strain TSCII, hits give low values 0.963
